# Inconclusive results are not listed. Active and inactive are the calls of the source. The calls were made as follows, unless noted: active = hit-call score of the fitted dose curve at least 0.9, where 1 is the maximum; inconclusive = response in the unintended direction; inactive = score below 0.9.
# Experiments:
# [1] = system: rat CYP3A1, gene 25642; test: NVS_ADME_rCYP3A1: NovaScreen (NVS) CYP450-related Enzyme Activity (ADME) Assay for rat CYP3A1 (AID 2283126)
# Outline: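 Cell-free recombinant CYP assay with fluorescent substrate, read 0.5 h after dosing. Screened at 10 uM in duplicate, hits at up to 20 uM in concentration-response; loss of signal versus acetonitrile baseline.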
# [2] = target: human Acetylcholinesterase (AChE), ACHE (gene 43) (UniProt P22303); test: NVS_ENZ_hAChE: NovaScreen (NVS) Enzymatic Assay for human Acetylcholinesterase (AChE) (AID 2283129)
# human Acetylcholinesterase (AChE), ACHE (gene 43), sequence (P22303 whole entry, looked up): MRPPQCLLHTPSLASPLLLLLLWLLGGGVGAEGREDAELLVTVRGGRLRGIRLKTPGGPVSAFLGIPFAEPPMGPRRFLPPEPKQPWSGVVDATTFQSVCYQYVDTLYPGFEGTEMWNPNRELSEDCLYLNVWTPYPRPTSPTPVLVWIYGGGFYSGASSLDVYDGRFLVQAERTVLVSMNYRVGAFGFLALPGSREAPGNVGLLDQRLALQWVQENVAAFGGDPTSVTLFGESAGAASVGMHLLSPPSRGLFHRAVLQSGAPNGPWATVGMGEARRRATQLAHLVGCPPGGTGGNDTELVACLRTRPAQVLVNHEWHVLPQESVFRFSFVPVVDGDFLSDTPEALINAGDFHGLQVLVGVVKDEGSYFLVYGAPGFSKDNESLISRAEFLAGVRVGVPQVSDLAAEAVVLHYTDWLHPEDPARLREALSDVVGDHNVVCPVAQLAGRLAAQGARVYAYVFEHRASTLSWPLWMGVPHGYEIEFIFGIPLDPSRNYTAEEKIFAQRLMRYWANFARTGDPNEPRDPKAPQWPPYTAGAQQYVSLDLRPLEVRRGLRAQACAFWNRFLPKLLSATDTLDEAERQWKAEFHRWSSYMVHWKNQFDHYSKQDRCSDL
# Outline: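 Cell-free colorimetric enzyme-activity assay; compounds read 0.33 hour after dosing, loss of signal vs DMSO baseline. Primary screen in duplicate at 25 uM single concentration, with active compounds retested in concentration series.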
# [3] = target: human CYP2C8, CYP2C8 (gene 1558) (UniProt P10632); test: NVS_ADME_hCYP2C8: NovaScreen (NVS) CYP450-related Enzyme Activity (ADME) Assay for human CYP2C8 (AID 2283104; active = hit-call score of the fitted dose curve at least 0.9, where 1 is the maximum; inactive = score below 0.9)
# Outline: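 Recombinant human CYP2C8 with fluorogenic substrate, 0.5 h, fluorescence intensity; signal loss fitted versus acetonitrile. Screened in duplicate at 10 uM, then actives run in concentration-response up to 20 uM.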
# [4] = target: human CYP2J2, CYP2J2 (gene 1573) (UniProt P51589); test: NVS_ADME_hCYP2J2: NovaScreen (NVS) CYP450-related Enzyme Activity (ADME) Assay for human CYP2J2 (AID 2283106)
# Outline: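 Cell-free assay of recombinant CYP2J2 with a fluorogenic substrate, read 1 h after dosing; loss of signal versus acetonitrile. Primary screen at 10 uM in duplicate, then concentration-response up to 20 uM for chemicals passing threshold (e.g., 30% inhibition).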
# [5] = target: rat CYP2A2, Cyp2a2 (gene 24895) (UniProt P15149); test: NVS_ADME_rCYP2A2: NovaScreen (NVS) CYP450-related Enzyme Activity (ADME) Assay for rat CYP2A2 (AID 2283116)
# rat CYP2A2, Cyp2a2 (gene 24895), sequence (P15149 whole entry, looked up): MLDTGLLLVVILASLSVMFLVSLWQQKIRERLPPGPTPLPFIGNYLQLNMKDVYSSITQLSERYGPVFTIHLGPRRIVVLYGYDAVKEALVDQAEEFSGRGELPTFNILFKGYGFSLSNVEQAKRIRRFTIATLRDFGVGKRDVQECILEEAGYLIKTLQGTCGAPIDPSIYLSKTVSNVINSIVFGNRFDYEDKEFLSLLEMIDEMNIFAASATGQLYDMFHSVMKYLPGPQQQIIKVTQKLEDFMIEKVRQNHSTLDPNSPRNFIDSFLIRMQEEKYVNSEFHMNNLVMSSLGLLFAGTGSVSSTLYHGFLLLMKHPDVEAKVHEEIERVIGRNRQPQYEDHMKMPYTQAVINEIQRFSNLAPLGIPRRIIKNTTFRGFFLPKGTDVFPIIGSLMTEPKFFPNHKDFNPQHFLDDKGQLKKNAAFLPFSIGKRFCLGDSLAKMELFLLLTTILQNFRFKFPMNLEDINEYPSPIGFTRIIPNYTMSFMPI
# Outline: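 Cell-free recombinant rat CYP2A2 activity with fluorogenic substrate, fluorescence read 0.2 h after dosing. Chemicals screened at 10 uM in duplicate, hits then run in concentration-response up to 20 uM; signal loss versus acetonitrile baseline.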
# [6] = target: rat CYP2C11, Cyp2c11 (gene 29277) (UniProt P08683); test: NVS_ADME_rCYP2C11: NovaScreen (NVS) CYP450-related Enzyme Activity (ADME) Assay for rat CYP2C11 (AID 2283118)
# rat CYP2C11, Cyp2c11 (gene 29277), sequence (P08683 whole entry, looked up): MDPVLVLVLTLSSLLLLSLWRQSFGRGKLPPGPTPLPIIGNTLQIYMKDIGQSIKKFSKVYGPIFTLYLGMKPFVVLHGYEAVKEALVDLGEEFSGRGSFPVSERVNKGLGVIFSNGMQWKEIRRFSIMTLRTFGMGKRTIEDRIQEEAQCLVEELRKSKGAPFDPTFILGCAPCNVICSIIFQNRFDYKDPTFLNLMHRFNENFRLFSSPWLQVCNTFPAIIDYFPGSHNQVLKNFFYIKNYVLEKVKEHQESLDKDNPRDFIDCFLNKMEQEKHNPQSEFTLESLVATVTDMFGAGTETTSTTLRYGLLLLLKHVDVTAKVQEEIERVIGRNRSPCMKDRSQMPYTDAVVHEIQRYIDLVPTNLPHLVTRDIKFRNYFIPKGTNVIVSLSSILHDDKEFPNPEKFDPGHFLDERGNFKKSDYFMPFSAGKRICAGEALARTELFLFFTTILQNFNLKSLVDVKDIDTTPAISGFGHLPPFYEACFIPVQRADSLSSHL
# Outline: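 Cell-free recombinant rat enzyme with fluorescent substrate; readout 0.33 h after dosing, loss of signal versus acetonitrile control. Initial duplicate single-point at 10 uM; actives rerun in concentration series.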
# [7] = target: rat CYP3A2, Cyp3a2 (gene 266682) (UniProt P05183); test: NVS_ADME_rCYP3A2: NovaScreen (NVS) CYP450-related Enzyme Activity (ADME) Assay for rat CYP3A2 (AID 2283128)
# rat CYP3A2, Cyp3a2 (gene 266682), sequence (P05183 whole entry, looked up): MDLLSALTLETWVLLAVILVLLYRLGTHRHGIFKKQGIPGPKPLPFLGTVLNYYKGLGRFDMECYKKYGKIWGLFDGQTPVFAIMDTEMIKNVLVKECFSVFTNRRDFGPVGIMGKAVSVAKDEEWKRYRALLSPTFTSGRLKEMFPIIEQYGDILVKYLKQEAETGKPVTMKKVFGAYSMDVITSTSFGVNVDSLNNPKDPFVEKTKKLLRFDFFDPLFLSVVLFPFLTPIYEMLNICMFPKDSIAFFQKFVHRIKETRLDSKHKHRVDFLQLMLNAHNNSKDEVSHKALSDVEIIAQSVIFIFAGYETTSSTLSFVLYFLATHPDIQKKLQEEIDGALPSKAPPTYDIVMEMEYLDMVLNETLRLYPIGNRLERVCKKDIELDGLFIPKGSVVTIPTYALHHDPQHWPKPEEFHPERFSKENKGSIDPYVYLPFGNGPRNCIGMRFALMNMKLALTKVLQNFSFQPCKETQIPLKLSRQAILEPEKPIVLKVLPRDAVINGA
# Outline: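 Cell-free rat CYP3A2 enzyme assay with fluorescent substrate, read 0.5 h after dosing. Primary duplicate screen at 10 uM; actives run in concentration-response up to 20 uM, relative to acetonitrile baseline.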
# [8] = target: Cytochrome P450 2C19 (Homo sapiens) (UniProt P33261); test: NVS_ADME_hCYP2C19: NovaScreen (NVS) CYP450-related Enzyme Activity (ADME) Assay for human CYP2C19 (AID 2283113);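 as to AC50: potency for inhibition seen as loss of fluorescent signal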
# Outline: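 Compounds first screened in duplicate at 10 uM, then confirmed in concentration series. Insect-cell-expressed human CYP2C19 turned over a fluorogenic substrate, and fluorescence was read after 1 h. Inhibition taken as signal loss relative to acetonitrile.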
# [9] = target: human CYP2D6, CYP2D6 (gene 1565) (UniProt P10635); test: NVS_ADME_hCYP2D6: NovaScreen (NVS) CYP450-related Enzyme Activity (ADME) Assay for human CYP2D6 (AID 2283107)
# human CYP2D6, CYP2D6 (gene 1565), sequence (P10635 whole entry, looked up): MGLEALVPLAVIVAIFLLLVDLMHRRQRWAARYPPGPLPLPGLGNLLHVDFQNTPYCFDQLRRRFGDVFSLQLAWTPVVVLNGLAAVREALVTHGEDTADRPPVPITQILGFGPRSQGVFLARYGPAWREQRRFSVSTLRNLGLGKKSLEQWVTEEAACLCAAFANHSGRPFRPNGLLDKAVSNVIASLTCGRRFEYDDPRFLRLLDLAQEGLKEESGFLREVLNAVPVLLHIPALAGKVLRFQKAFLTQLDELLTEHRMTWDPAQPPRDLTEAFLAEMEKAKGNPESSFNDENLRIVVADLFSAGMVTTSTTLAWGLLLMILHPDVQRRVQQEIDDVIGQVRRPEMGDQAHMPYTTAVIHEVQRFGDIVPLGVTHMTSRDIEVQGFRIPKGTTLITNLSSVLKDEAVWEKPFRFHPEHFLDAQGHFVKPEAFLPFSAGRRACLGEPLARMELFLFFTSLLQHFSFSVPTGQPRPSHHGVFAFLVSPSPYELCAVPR
# Outline: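 Fluorescence readout of recombinant CYP2D6 (insect-cell derived) activity after 1 h incubation with test chemical. Acetonitrile served as baseline, loss-of-signal direction. Single-concentration duplicate screening at 10 uM preceded concentration-response retesting.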
# [10] = target: rat CYP2D2, Cyp2d26 (gene 25053) (UniProt P10634); test: NVS_ADME_rCYP2D2: NovaScreen (NVS) CYP450-related Enzyme Activity (ADME) Assay for rat CYP2D2 (AID 2283124)
# rat CYP2D2, Cyp2d26 (gene 25053), sequence (P10634 whole entry, looked up): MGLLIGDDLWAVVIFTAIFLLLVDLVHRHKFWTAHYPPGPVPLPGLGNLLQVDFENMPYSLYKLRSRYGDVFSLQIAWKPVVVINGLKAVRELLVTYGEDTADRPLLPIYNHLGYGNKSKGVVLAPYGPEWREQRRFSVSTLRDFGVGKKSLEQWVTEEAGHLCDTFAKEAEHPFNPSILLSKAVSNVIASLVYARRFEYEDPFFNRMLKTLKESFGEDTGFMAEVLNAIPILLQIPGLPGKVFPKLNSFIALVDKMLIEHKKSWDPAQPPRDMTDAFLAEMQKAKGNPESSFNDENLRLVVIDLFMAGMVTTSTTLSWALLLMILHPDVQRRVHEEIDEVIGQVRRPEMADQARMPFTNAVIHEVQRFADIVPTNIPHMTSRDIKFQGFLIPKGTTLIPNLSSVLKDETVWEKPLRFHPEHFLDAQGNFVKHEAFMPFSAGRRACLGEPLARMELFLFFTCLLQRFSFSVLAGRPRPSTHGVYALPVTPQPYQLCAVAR
# Outline: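 Recombinant rat CYP2D2 in a cell-free fluorogenic activity assay, fluorescence read 0.75 h after dosing. Primary screen in duplicate at 10 uM; actives re-run singly in concentration-response to 20 uM, relative to acetonitrile.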
# [11] = target: rat CYP2C13, Cyp2c13 (gene 171521) (UniProt P20814); test: NVS_ADME_rCYP2C13: NovaScreen (NVS) CYP450-related Enzyme Activity (ADME) Assay for rat CYP2C13 (AID 2283121)
# rat CYP2C13, Cyp2c13 (gene 171521), sequence (P20814 whole entry, looked up): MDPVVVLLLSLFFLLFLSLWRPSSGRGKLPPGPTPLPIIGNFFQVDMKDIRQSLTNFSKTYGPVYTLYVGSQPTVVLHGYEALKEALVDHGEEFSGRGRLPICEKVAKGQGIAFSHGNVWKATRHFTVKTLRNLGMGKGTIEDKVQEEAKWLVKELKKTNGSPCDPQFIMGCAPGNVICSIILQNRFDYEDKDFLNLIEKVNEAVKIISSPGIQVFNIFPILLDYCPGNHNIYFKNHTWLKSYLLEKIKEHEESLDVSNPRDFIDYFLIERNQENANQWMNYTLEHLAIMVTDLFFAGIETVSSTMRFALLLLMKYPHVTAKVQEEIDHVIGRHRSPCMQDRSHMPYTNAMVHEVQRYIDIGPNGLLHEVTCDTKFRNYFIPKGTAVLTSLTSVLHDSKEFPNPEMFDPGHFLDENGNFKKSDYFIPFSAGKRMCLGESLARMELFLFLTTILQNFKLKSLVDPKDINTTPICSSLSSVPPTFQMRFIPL
# Outline: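 Recombinant rat CYP2C13 with fluorogenic substrate, 0.75 h cell-free incubation; primary screen in duplicate at 10 uM, actives followed in concentration series. Fluorescence loss relative to acetonitrile control indicates inhibition.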
# [12] = target: rat CYP2A1, Cyp2a1 (gene 24894) (UniProt P11711); test: NVS_ADME_rCYP2A1: NovaScreen (NVS) CYP450-related Enzyme Activity (ADME) Assay for rat CYP2A1 (AID 2283114; active = hit-call score of the fitted dose curve at least 0.9, where 1 is the maximum; inactive = score below 0.9)
# rat CYP2A1, Cyp2a1 (gene 24894), sequence (P11711 whole entry, looked up): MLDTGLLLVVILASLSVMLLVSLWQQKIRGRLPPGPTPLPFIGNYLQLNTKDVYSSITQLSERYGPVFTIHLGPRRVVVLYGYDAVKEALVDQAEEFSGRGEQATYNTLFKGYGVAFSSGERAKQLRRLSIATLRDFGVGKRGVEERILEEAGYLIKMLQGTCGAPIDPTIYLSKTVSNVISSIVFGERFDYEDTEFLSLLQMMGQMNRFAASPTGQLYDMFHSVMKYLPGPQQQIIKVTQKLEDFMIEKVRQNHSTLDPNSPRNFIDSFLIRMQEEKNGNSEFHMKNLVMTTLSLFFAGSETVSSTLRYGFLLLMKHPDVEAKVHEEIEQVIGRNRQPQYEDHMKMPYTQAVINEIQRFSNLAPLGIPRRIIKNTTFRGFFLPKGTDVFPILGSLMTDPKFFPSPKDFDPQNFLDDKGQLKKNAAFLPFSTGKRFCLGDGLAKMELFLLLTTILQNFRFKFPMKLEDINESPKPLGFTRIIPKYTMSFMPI
# Outline: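 Recombinant rat CYP2A1, cell-free, fluorogenic substrate turnover read by fluorescence intensity 0.75 h after dosing. Primary screen at 10 uM in duplicate; actives rerun as concentration-response up to 20 uM; loss of signal versus acetonitrile control.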
# [13] = system: rat CYP2C6, gene 293989; test: NVS_ADME_rCYP2C6: NovaScreen (NVS) CYP450-related Enzyme Activity (ADME) Assay for rat CYP2C6 (AID 2283120)
# Outline: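 Cell-free recombinant rat CYP2C6 with fluorogenic substrate, read by fluorescence 1 h after dosing; acetonitrile as negative control. Primary screen at 10 uM in duplicate, actives then in concentration-response up to 20 uM.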
# [14] = target: rat CYP2C12, Cyp2c12 (gene 25011) (UniProt P11510); test: NVS_ADME_rCYP2C12: NovaScreen (NVS) CYP450-related Enzyme Activity (ADME) Assay for rat CYP2C12 (AID 2283119)
# rat CYP2C12, Cyp2c12 (gene 25011), sequence (P11510 whole entry, looked up): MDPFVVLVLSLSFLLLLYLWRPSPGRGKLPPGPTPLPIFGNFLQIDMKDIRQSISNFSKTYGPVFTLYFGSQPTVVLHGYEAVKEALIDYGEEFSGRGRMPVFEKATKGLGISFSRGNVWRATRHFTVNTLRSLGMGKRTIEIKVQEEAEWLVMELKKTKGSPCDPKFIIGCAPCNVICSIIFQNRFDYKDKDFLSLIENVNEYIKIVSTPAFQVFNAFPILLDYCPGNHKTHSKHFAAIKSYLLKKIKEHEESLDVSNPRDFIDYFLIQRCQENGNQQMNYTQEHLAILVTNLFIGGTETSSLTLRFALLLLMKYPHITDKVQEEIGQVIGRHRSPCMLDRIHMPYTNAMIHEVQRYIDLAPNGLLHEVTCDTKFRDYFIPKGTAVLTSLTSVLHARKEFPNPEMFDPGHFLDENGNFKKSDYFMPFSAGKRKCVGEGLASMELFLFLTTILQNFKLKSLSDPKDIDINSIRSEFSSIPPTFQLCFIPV
# Outline: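 Cell-free recombinant rat CYP2C12 activity read by fluorescence 0.5 h after dosing; loss of signal versus acetonitrile control. Primary screen in duplicate at 10 uM; actives then run in concentration-response format.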
# [15] = target: rat CYP2D1, Cyp2d1 (gene 266684) (UniProt P10633); test: NVS_ADME_rCYP2D1: NovaScreen (NVS) CYP450-related Enzyme Activity (ADME) Assay for rat CYP2D1 (AID 2283122)
# Outline: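 Cell-free fluorescence enzyme-activity assay on extracted rat CYP2D1 protein, read 0.75 h after dosing. Primary screen in duplicate at 10 uM; qualifying chemicals then run in concentration-response to 20 uM max, loss-of-signal versus acetonitrile baseline.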
# [16] = target: human CYP4F12, CYP4F12 (gene 66002) (UniProt Q9HCS2); test: NVS_ADME_hCYP4F12: NovaScreen (NVS) CYP450-related Enzyme Activity (ADME) Assay for human CYP4F12 (AID 2283111)
# Outline: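 Cell-free fluorescence assay of recombinant human CYP4F12 activity on a specific substrate, read 0.5 h after dosing. Primary screen in duplicate at 10 uM, then concentration series for actives; loss of signal fitted against acetonitrile negative control.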
smiles,measurement,setting,value
O=C(O)c1cc(Oc2ccc(C(F)(F)F)cc2Cl)ccc1[N+](=O)[O-],AC50,[1],5.89 µM (active)
CNC(=O)ON=C(C)SC,AC50,[2],25 µM (active)
C#CCC1=C(C)C(OC(=O)C2C(C=C(C)C)C2(C)C)CC1=O (centres undefined),outcome,[3],inactive
same,AC50,[4],10 µM (active)
same,AC50,[5],3.46 µM (active)
same,outcome,[6],inactive
same,AC50,[1],7.59 µM (active)
same,AC50,[7],3.03 µM (active)
CCOP(=O)(OCC)Oc1cc(C)nc(C(C)C)n1,AC50,[8],10 µM (active)
same,outcome,[1],inactive
CNC(=O)Oc1cccc2c1OC(C)(C)O2,AC50,[2],1.36 µM (active)
CCOP(=S)(OCC)OC(Cl)C(Cl)(Cl)Cl (centres undefined),AC50,[2],8.21 µM (active)
CCOP(=S)(OCC)Oc1cc(C)nc(C(C)C)n1,AC50,[8],4.82 µM (active)
same,AC50,[1],6.82 µM (active)
CON=C(C(=O)OC)c1ccccc1CON=C(C)c1cccc(C(F)(F)F)c1,AC50,[8],2.26 µM (active)
COP(=O)(OC)OC(Br)C(Cl)(Cl)Br (centres undefined),outcome,[9],inactive
same,AC50,[8],7.79 µM (active)
same,AC50,[2],3.67 µM (active)
CCCCOC(=O)[C@@H](C)Oc1ccc(Oc2ccc(C#N)cc2F)cc1,AC50,[8],10 µM (active)
same,AC50,[10],12.1 µM (active)
CNC(=O)ON=C(SC)C(=O)N(C)C,AC50,[2],12 µM (active)
CC(C)N(C(=O)SCC(Cl)=C(Cl)Cl)C(C)C,outcome,[5],inactive
CC(C)=CC1C(C(=O)OCN2C(=O)C3=C(CCCC3)C2=O)C1(C)C (centres undefined),AC50,[8],6.88 µM (active)
same,AC50,[11],8.97 µM (active)
same,AC50,[10],10 µM (active)
same,outcome,[1],inactive
CCCSP(=O)(OCC)SCCC,AC50,[9],7.87 µM (active)
COc1cccc(C(=O)NN(C(=O)c2cc(C)cc(C)c2)C(C)(C)C)c1C,AC50,[8],2.58 µM (active)
same,AC50,[11],2.64 µM (active)
same,AC50,[1],0.331 µM (active)
same,AC50,[7],0.651 µM (active)
CC1(C(=O)Nc2ccc(O)c(Cl)c2Cl)CCCCC1,AC50,[8],6.6 µM (active)
same,AC50,[12],1.8 µM (active)
same,AC50,[11],1.37 µM (active)
same,AC50,[7],3.42 µM (active)
CC(C)[C@H](C(=O)O[C@H](C#N)c1cccc(Oc2ccccc2)c1)c1ccc(Cl)cc1,AC50,[8],8.22 µM (active)
CCOP(=O)(SC(C)CC)N1CCSC1=O (centres undefined),AC50,[8],6.44 µM (active)
same,AC50,[6],3.88 µM (active)
same,AC50,[13],5.01 µM (active)
same,AC50,[1],6.64 µM (active)
same,AC50,[7],8.56 µM (active)
CSc1nnc(C(C)(C)C)c(=O)n1N,outcome,[9],inactive
same,outcome,[8],inactive
CCC(=NOC/C=C/Cl)C1=C(O)CC(C2CCOCC2)CC1=O (centres undefined),outcome,[5],inactive
CSC1=N[C@@](C)(c2ccccc2)C(=O)N1Nc1ccccc1,AC50,[8],0.776 µM (active)
same,AC50,[12],7.68 µM (active)
same,AC50,[14],8 µM (active)
same,outcome,[15],inactive
same,AC50,[1],2.77 µM (active)
same,AC50,[7],7.11 µM (active)
CN(C)NC(=O)CCC(=O)O,outcome,[7],inactive
CC(=NC#N)N(C)Cc1ccc(Cl)nc1,AC50,[8],10 µM (active)
same,outcome,[11],inactive
same,AC50,[2],22.4 µM (active)
S=C1NCCN1,outcome,[8],inactive
same,outcome,[14],inactive
same,outcome,[1],inactive
CN(C)[C@@H]1C(=O)C(C(N)=O)=C(O)[C@@]2(O)C(=O)C3=C(O)c4c(O)cccc4[C@@](C)(O)[C@H]3[C@H](O)[C@@H]12,outcome,[9],inactive
same,AC50,[16],0.0105 µM (active)

# — PubChem BioAssay (EPA / NIEHS)
